About 2,000 (36%) of roughly 5,500 compounds were called active. Inconclusive results (about 18%) are left out. The list shows a part of the results. Values without a mark were called inactive. Cut-off read from the data, not from the text of the source: active = normalized growth mostly below about 0.91 (no sharp cut-off); inconclusive = no clear call, values can overlap the other calls; inactive = mostly above about 0.92.
Experiment: chemical genetic growth profiling, strain panel (AID 1159580);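 note: tested at 20 µM; growth read once vehicle control cultures reached saturation at 30 °C; 1 = growth at the plate median or of vehicle wells; lower values mean less growth of the strain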
Details: S. cerevisiae deletion strains, growth OD

C=Cc1c(C)c2[n-]c1=Cc1[n-]c(c(CC)c1C)C=c1[n-]c3c(c1C)C(=O)C(C(=O)[O-])C=3c1[n-]c(c(C)c1CCC(=O)[O-])C=2.[Cu] (configuration not stated)
normalized growth (locus YAL021C, strain ccr4, active compounds read low): 1.07
normalized growth (locus YAL026C, strain drs2, active compounds read low): 1.02
normalized growth (locus YAL030W, strain snc1, active compounds read low): 1.09 [resistant] (active)
normalized growth (locus YBL061C, strain skt5, active compounds read low): 1.08
normalized growth (locus YBR009C, strain hhf1, active compounds read low): 1.02
normalized growth (locus YBR023C, strain chs3, active compounds read low): 1.07
normalized growth (locus YBR171W, strain sec66, active compounds read low): 1.09
normalized growth (locus YBR231C, strain swc5, active compounds read low): 1.08
normalized growth (locus YBR279W, strain paf1, active compounds read low): 1.06
normalized growth (locus YCL011C, strain gbp2, active compounds read low): 1.05
normalized growth (locus YCL016C, strain dcc1, active compounds read low): 1.03
normalized growth (locus YCL061C, strain MRC1, active compounds read low): 1.03
normalized growth (locus YCL069W, strain vba3, active compounds read low): 1.07
normalized growth (locus YCR088W, strain abp1, active compounds read low): 1.11 [resistant] (active)
normalized growth (locus YDL005C, strain med2, active compounds read low): 1.08
normalized growth (locus YDL040C, strain nat1, active compounds read low): 1.08 [resistant] (active)
normalized growth (locus YDR001C, strain nth1, active compounds read low): 1.1 [resistant] (active)
normalized growth (locus YDR069C, strain doa4, active compounds read low): 1.12 [resistant] (active)
normalized growth (locus YDR137W, strain rgp1, active compounds read low): 1.16 [resistant] (active)
normalized growth (locus YDR159W, strain sac3, active compounds read low): 1.09
normalized growth (locus YDR195W, strain ref2): 1.28 [resistant] (active)
normalized growth (locus YDR297W, strain sur2, active compounds read low): 1.08 [resistant] (active)
normalized growth (locus YDR334W, strain swr1, active compounds read low): 1.11 [resistant] (active)
normalized growth (locus YDR335W, strain msn5, active compounds read low): 1.02
normalized growth (locus YDR392W, strain spt3, active compounds read low): 1.11
normalized growth (locus YEL003W, strain gim4, active compounds read low): 1.03
normalized growth (locus YEL037C, strain rad23, active compounds read low): 1.07
normalized growth (locus YEL061C, strain CIN8 (second series), active compounds read low): 1.09 [resistant] (active)
normalized growth (locus YER015W, strain faa2, active compounds read low): 1.02
normalized growth (locus YER016W, strain bim1, active compounds read low): 1.09 [resistant] (active)
normalized growth (locus YER111C, strain swi4, active compounds read low): 1.09 [resistant] (active)
normalized growth (locus YER155C, strain BEM2 (second series), active compounds read low): 1.17 [resistant] (active)
normalized growth (locus YFR010W, strain ubp6, active compounds read low): 1.1
normalized growth (locus YGL167C, strain pmr1, active compounds read low): 1.08
normalized growth (locus YGL173C, strain kem1, active compounds read low): 1.02
normalized growth (locus YGL227W, strain vid30, active compounds read low): 1.1 [resistant] (active)
normalized growth (locus YGL240W, strain doc1, active compounds read low): 1.03
normalized growth (locus YGL253W, strain hxk2, active compounds read low): 1.02
normalized growth (locus YHR013C, strain ard1, active compounds read low): 1.18 [resistant] (active)
normalized growth (locus YHR027C, strain rpn1, active compounds read low): 1.05
normalized growth (locus YHR030C, strain SLT2, active compounds read low): 0.992
normalized growth (locus YHR079C, strain IRE1, active compounds read low): 0.998
normalized growth (locus YHR142W, strain chs7, active compounds read low): 1.08
normalized growth (locus YJL092W, strain hpr5, active compounds read low): 1.07
normalized growth (locus YJL095W, strain BCK1 (second series), active compounds read low): 1.09 [resistant] (active)
normalized growth (locus YJL095W, strain BCK1, active compounds read low): 0.957
normalized growth (locus YJL115W, strain asf1, active compounds read low): 1.11 [resistant] (active)
normalized growth (locus YJL129C, strain trk1, active compounds read low): 1.15 [resistant] (active)
normalized growth (locus YJL154C, strain vps35, active compounds read low): 1.09 [resistant] (active)
normalized growth (locus YJL164C, strain tpk1, active compounds read low): 1.05
normalized growth (locus YJL166W, strain qcr8, active compounds read low): 1.01
normalized growth (locus YJL187C, strain SWE1, active compounds read low): 1.08 [resistant] (active)
normalized growth (locus YJR066W, strain TOR1, active compounds read low): 0.957
normalized growth (locus YKL160W, strain elf1, active compounds read low): 1.06
normalized growth (locus YKR026C, strain gcn3, active compounds read low): 1.1 [resistant] (active)
normalized growth (locus YKR091W, strain srl3, active compounds read low): 1.08 [resistant] (active)
normalized growth (locus YLL001W, strain dnm1, active compounds read low): 1.06
normalized growth (locus YLL026W, active compounds read low): 1.08 [resistant] (active)
normalized growth (locus YLL041C, strain sdh2, active compounds read low): 1.08 [resistant] (active)
normalized growth (locus YLR027C, strain aat2, active compounds read low): 1.07
normalized growth (locus YLR113W, strain HOG1, active compounds read low): 0.999
normalized growth (locus YLR221C, strain rsa3, active compounds read low): 1.01
normalized growth (locus YLR258W, strain gsy2, active compounds read low): 1.07
normalized growth (locus YLR262C, strain YPT6 (second series), active compounds read low): 1.09
normalized growth (locus YLR320W, strain mms22, active compounds read low): 1.06
normalized growth (locus YLR342W, strain FKS1, active compounds read low): 1.04
normalized growth (locus YLR357W, strain rsc2, active compounds read low): 1.08
normalized growth (locus YLR370C, strain arc18, active compounds read low): 1.04
normalized growth (locus YLR384C, strain iki3, active compounds read low): 1.08
normalized growth (locus YML120C, strain ndi1, active compounds read low): 1.03
normalized growth (locus YMR058W, strain fet3, active compounds read low): 0.967
normalized growth (locus YMR125W, strain sto1, active compounds read low): 1.13 [resistant] (active)
normalized growth (locus YMR129W, active compounds read low): 1.08 [resistant] (active)
normalized growth (locus YMR205C, strain PFK2, active compounds read low): 1.11
normalized growth (locus YMR231W, strain pep5, active compounds read low): 1.08 [resistant] (active)
normalized growth (locus YNL071W, strain lat1, active compounds read low): 1.09 [resistant] (active)
normalized growth (locus YNL183C, strain NPR1, active compounds read low): 0.862
normalized growth (locus YNL209W, strain ssb2, active compounds read low): 1.04
normalized growth (locus YNL248C, strain rpa49, active compounds read low): 1.03
normalized growth (locus YNL322C, strain KRE1 (second series), active compounds read low): 1.08
normalized growth (locus YNR049C, strain mso1, active compounds read low): 1.09 [resistant] (active)
normalized growth (locus YOR001W, strain rrp6, active compounds read low): 1.05
normalized growth (locus YOR070C, strain gyp1, active compounds read low): 1.05
normalized growth (locus YOR080W, strain dia2, active compounds read low): 1.06
normalized growth (locus YOR083W, strain WHI5, active compounds read low): 0.992
normalized growth (locus YOR106W, strain vam3, active compounds read low): 0.999
normalized growth (locus YOR231W, strain MKK1, active compounds read low): 1.01
normalized growth (locus YOR265W, strain rbl2, active compounds read low): 1.09 [resistant] (active)
normalized growth (locus YOR270C, strain vph1, active compounds read low): 1.15
normalized growth (locus YOR290C, strain snf2, active compounds read low): 1.06
normalized growth (locus YPL051W, strain arl3, active compounds read low): 1.07
normalized growth (locus YPL078C, strain atp4, active compounds read low): 1.03
normalized growth (locus YPL106C, strain sse1, active compounds read low): 1.16 [resistant] (active)
normalized growth (locus YPL240C, strain hsp82, active compounds read low): 1.09 [resistant] (active)
normalized growth (locus YPL256C, strain CLN2, active compounds read low): 1.05

Cc1nc2sccn2c(=O)c1CCN1CCC(=C(c2ccccc2)c2ccc(F)cc2)CC1
normalized growth (locus YAL013W, strain DEP1, active compounds read low): 0.965
normalized growth (locus YAL040C, strain CLN3, active compounds read low): 0.99
normalized growth (locus YCL061C, strain MRC1 (second series), active compounds read low): 0.993
normalized growth (locus YDR150W, strain NUM1, active compounds read low): 0.995
normalized growth (locus YDR363W, strain ESC2, active compounds read low): 0.985
normalized growth (locus YJR075W, strain HOC1, active compounds read low): 1.01
normalized growth (locus YMR263W, strain SAP30, active compounds read low): 0.992
normalized growth (locus YNL175C, strain NOP13, active compounds read low): 1.04
normalized growth (locus YNL197C, strain WHI3, active compounds read low): 1.05
normalized growth (locus YNL224C, strain SQS1, active compounds read low): 1.02
normalized growth (locus YNL322C, strain KRE1, active compounds read low): 0.956
normalized growth (locus YPL241C, strain CIN2, active compounds read low): 0.992

From PubChem BioAssay AID1159580 (chemical genetic matrix, 2015)
